Data published in the supplement of paper PMC9262897, “Low-cost anti-mycobacterial drug discovery using engineered E. coli” (Nature Communications, 2022).
Counter-ions that a name gives are not always drawn. ± gives the standard deviation of the averaged measurements.

The compounds below were run on E. coli TESEC Mtb Asd (assay: growth (OD600 after 10 h); higher = more growth (less inhibition)). Details: arabinose induction (level): High; compound 0.1 mM; raw OD600 reference: median of DMSO wells 0.331, cell-free background 0.041.
Method: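 TESEC E. coli strains in which the native enzyme is deleted and replaced by arabinose-inducible Mtb Asd, DapB, CysH or TrpD, each grown in its selective medium. Strains were screened against the Prestwick library at 0.1 mM and 1% DMSO in 384-well format at low and high arabinose induction. Growth is read as OD600 after 10 h in triplicate.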

SMILES | growth
Cc1ccc(C)c(OCCCC(C)(C)C(=O)O)c1 [Gemfibrozil] | 0.202 ± 0.051
O=C1CCc2cc(OCCCCc3nnnn3C3CCCCC3)ccc2N1 [Cilostazol] | 0.225 ± 0.051
COc1cc(C(=O)NCc2ccc(OCCN(C)C)cc2)cc(OC)c1OC [Trimethobenzamide hydrochloride] | 0.227 ± 0.059
Cc1nnc(SCC2=C(C(=O)O)N3C(=O)[C@@H](NC(=O)Cn4cnnn4)[C@H]3SC2)s1 [Cefazolin sodium salt] | 0.313 ± 0.07
N#Cc1ccc(C(c2ccc(C#N)cc2)n2cncn2)cc1 [Letrozole] | 0.243 ± 0.06
CCOc1nc2cccc(C(=O)O)c2n1Cc1ccc(-c2ccccc2-c2nnn[nH]2)cc1 [Candesartan] | 0.292 ± 0.03
CC(CNC1CCCCC1)OC(=O)c1ccccc1 (centres undefined) [Hexylcaine hydrochloride] | 0.452 ± 0.026
C#C[C@]1(O)CC[C@H]2[C@@H]3CCC4=Cc5oncc5C[C@]4(C)[C@H]3CC[C@@]21C [Danazol] | 0.295 ± 0.075
CC1CC(OC(=O)c2ccccc2O)CC(C)(C)C1 (centres undefined) [Homosalate] | 0.202 ± 0.011
CCOc1ccc2c(c1)C(C)=CC(C)(C)N2 [Ethoxyquin] | 0.353 ± 0.083
CN(C)CCN(Cc1ccc(Cl)cc1)c1ccccn1 [Chloropyramine hydrochloride] | 0.171 ± 0.017
COc1ccc([C@@H]2CC(=O)c3c(O)cc(O[C@@H]4O[C@H](CO[C@@H]5O[C@@H](C)[C@H](O)[C@@H](O)[C@H]5O)[C@@H](O)[C@H](O)[C@H]4O)cc3O2)cc1O [Hesperidin] | 0.22 ± 0.035
CO[C@H]1C[C@H](O[C@H]2[C@H](C)[C@@H](O[C@@H]3O[C@H](C)C[C@H](N(C)C)[C@H]3OC(C)=O)[C@@H](C)C[C@@]3(CO3)C(=O)[C@H](C)[C@@H](OC(C)=O)[C@@H](C)[C@@H](C)OC(=O)[C@@H]2C)O[C@@H](C)[C@@H]1OC(C)=O [Troleandomycin] | 0.15 ± 0.012
CCCCCN(CCCCC)C(=O)C(CCC(=O)O)NC(=O)c1ccc(Cl)c(Cl)c1 (centres undefined) [Lorglumide sodium salt] | 0.194 ± 0.019
CC(Oc1ccccc1)C(=O)N[C@@H]1C(=O)N2[C@@H]1SC(C)(C)[C@@H]2C(=O)O (some centres undefined) [Phenethicillin potassium salt] | 0.306 ± 0.05
C#C[C@]1(O)CC[C@H]2[C@@H]3CCC4=CC(=O)CC[C@@H]4[C@H]3CC[C@@]21C [Norethindrone] | 0.286 ± 0.041
CC[C@H](C)[C@H](N)C1=N[C@H](C(=O)N[C@@H](CC(C)C)C(=O)N[C@H](CCC(=O)O)C(=O)N[C@H](C(=O)N[C@H]2CCCCNC(=O)[C@H](CC(N)=O)NC(=O)[C@@H](CC(=O)O)NC(=O)[C@H](Cc3cnc[nH]3)NC(=O)[C@@H](Cc3ccccc3)NC(=O)[C@H]([C@@H](C)CC)NC(=O)[C@@H](CCCN)NC2=O)[C@@H](C)CC)CS1 [Bacitracin] | 0.298 ± 0.05
CN(C)CC/C=C1/c2ccccc2COc2ccc(CC(=O)O)cc21 [Olopatadine hydrochloride] | 0.256 ± 0.056
C[C@]12CCC(=O)C=C1C=C[C@@H]1[C@@H]2CC[C@@]2(C)[C@H]1CC[C@@]21CCC(=O)O1 [Canrenone] | 0.217 ± 0.055
CCC(C)n1ncn(-c2ccc(N3CCN(c4ccc(OCC5COC(Cn6cncn6)(c6ccc(Cl)cc6Cl)O5)cc4)CC3)cc2)c1=O (centres undefined) [Itraconazole] | 0.421 ± 0.0098
CCCOc1ccc(C(=O)OCCN(CC)CC)cc1N [Proparacaine hydrochloride] | 0.46 ± 0.0053
COc1ccc([C@@H]2Sc3ccccc3N(CCN(C)C)C(=O)[C@@H]2OC(C)=O)cc1 [Diltiazem hydrochloride] | 0.248 ± 0.063
CCc1cccc2c3c([nH]c12)C(CC)(CC(=O)O)OCC3 (centres undefined) [Etodolac] | 0.276 ± 0.027
N=C(N)NC(=O)c1nc(Cl)c(N)nc1N [Amiloride hydrochloride dihydrate] | 0.387 ± 0.036
N=C(N)c1ccc(OCCCCCOc2ccc(C(=N)N)cc2)cc1 [Pentamidine isethionate] | 0.0804 ± 0.013
COc1ccccc1O [Guaiacol] | 0.212 ± 0.031
CN(C)CCOC1=Cc2ccccc2Sc2ccc(Cl)cc21 [Zotepine] | 0.168 ± 0.0075
CC(=O)N[C@@H](CS)C(=O)O [Acetylcysteine] | 0.437 ± 0.059

Same assay, conditions: arabinose induction (level): Low; compound 0.1 mM; raw OD600 reference: median of DMSO wells 0.417, cell-free background 0.041

SMILES | growth
Cc1onc(-c2c(F)cccc2Cl)c1C(=O)N[C@@H]1C(=O)N2[C@@H]1SC(C)(C)[C@@H]2C(=O)O [Flucloxacillin sodium] | 0.432 ± 0.059
CN(C/C=C/c1ccccc1)Cc1cccc2ccccc12 [Naftifine hydrochloride] | 0.313 ± 0.069
COc1ccccc1Oc1c(NS(=O)(=O)c2ccc(C(C)(C)C)cc2)nc(-c2ncccn2)nc1OCCO [Bosentan] | 0.335 ± 0.065
O=C(O)CCC(=O)Nc1ccc(S(=O)(=O)Nc2nccs2)cc1 [Succinylsulfathiazole] | 0.432 ± 0.04
NC(=O)OCC(O)COc1ccc(Cl)cc1 (centres undefined) [Chlorphensin carbamate] | 0.379 ± 0.024
C(=C\c1ccccc1)/CN1CCN(C(c2ccccc2)c2ccccc2)CC1 [Cinnarizine] | 0.395 ± 0.02
Cc1ccccc1OCC(O)CO (centres undefined) [Mephenesin] | 0.45 ± 0.025
O=C(O)CN(CCN(CC(=O)O)CC(=O)O)CCN(CC(=O)O)CC(=O)O [Pentetic acid] | 0.0868 ± 0.024
CC(=O)OCC(=O)[C@@]1(OC(C)=O)[C@@H](C)C[C@H]2[C@@H]3C[C@H](F)C4=CC(=O)C=C[C@]4(C)[C@@]3(F)[C@@H](O)C[C@@]21C [Diflorasone Diacetate] | 0.228 ± 0.008
O=C1C(CC[S+]([O-])c2ccccc2)C(=O)N(c2ccccc2)N1c1ccccc1 (centres undefined) [Sulfinpyrazone] | 0.316 ± 0.087
O=C(CCNNC(=O)c1ccncc1)NCc1ccccc1 [Nialamide] | 0.346 ± 0.062
C[N+]1(C)CCC(=C(c2ccccc2)c2ccccc2)CC1 [Diphemanil methylsulfate] | 0.352 ± 0.065
Cc1ccc(C)c(OCCCC(C)(C)C(=O)O)c1 [Gemfibrozil] | 0.214 ± 0.0039
O=C1CCc2cc(OCCCCc3nnnn3C3CCCCC3)ccc2N1 [Cilostazol] | 0.285 ± 0.033
COc1cc(C(=O)NCc2ccc(OCCN(C)C)cc2)cc(OC)c1OC [Trimethobenzamide hydrochloride] | 0.385 ± 0.015
Cc1nnc(SCC2=C(C(=O)O)N3C(=O)[C@@H](NC(=O)Cn4cnnn4)[C@H]3SC2)s1 [Cefazolin sodium salt] | 0.428 ± 0.0098
N#Cc1ccc(C(c2ccc(C#N)cc2)n2cncn2)cc1 [Letrozole] | 0.356 ± 0.086
CCOc1nc2cccc(C(=O)O)c2n1Cc1ccc(-c2ccccc2-c2nnn[nH]2)cc1 [Candesartan] | 0.265 ± 0.029

SMILES | growth
CC(CNC1CCCCC1)OC(=O)c1ccccc1 (centres undefined) [Hexylcaine hydrochloride] | 0.489 ± 0.039
C#C[C@]1(O)CC[C@H]2[C@@H]3CCC4=Cc5oncc5C[C@]4(C)[C@H]3CC[C@@]21C [Danazol] | 0.277 ± 0.022
CC1CC(OC(=O)c2ccccc2O)CC(C)(C)C1 (centres undefined) [Homosalate] | 0.332 ± 0.052
CCOc1ccc2c(c1)C(C)=CC(C)(C)N2 [Ethoxyquin] | 0.305 ± 0.042
CN(C)CCN(Cc1ccc(Cl)cc1)c1ccccn1 [Chloropyramine hydrochloride] | 0.43 ± 0.013
COc1ccc([C@@H]2CC(=O)c3c(O)cc(O[C@@H]4O[C@H](CO[C@@H]5O[C@@H](C)[C@H](O)[C@@H](O)[C@H]5O)[C@@H](O)[C@H](O)[C@H]4O)cc3O2)cc1O [Hesperidin] | 0.284 ± 0.06
CO[C@H]1C[C@H](O[C@H]2[C@H](C)[C@@H](O[C@@H]3O[C@H](C)C[C@H](N(C)C)[C@H]3OC(C)=O)[C@@H](C)C[C@@]3(CO3)C(=O)[C@H](C)[C@@H](OC(C)=O)[C@@H](C)[C@@H](C)OC(=O)[C@@H]2C)O[C@@H](C)[C@@H]1OC(C)=O [Troleandomycin] | 0.145 ± 0.0075
CCCCCN(CCCCC)C(=O)C(CCC(=O)O)NC(=O)c1ccc(Cl)c(Cl)c1 (centres undefined) [Lorglumide sodium salt] | 0.162 ± 0.0069
CC(Oc1ccccc1)C(=O)N[C@@H]1C(=O)N2[C@@H]1SC(C)(C)[C@@H]2C(=O)O (some centres undefined) [Phenethicillin potassium salt] | 0.438 ± 0.011
C#C[C@]1(O)CC[C@H]2[C@@H]3CCC4=CC(=O)CC[C@@H]4[C@H]3CC[C@@]21C [Norethindrone] | 0.362 ± 0.058
CC[C@H](C)[C@H](N)C1=N[C@H](C(=O)N[C@@H](CC(C)C)C(=O)N[C@H](CCC(=O)O)C(=O)N[C@H](C(=O)N[C@H]2CCCCNC(=O)[C@H](CC(N)=O)NC(=O)[C@@H](CC(=O)O)NC(=O)[C@H](Cc3cnc[nH]3)NC(=O)[C@@H](Cc3ccccc3)NC(=O)[C@H]([C@@H](C)CC)NC(=O)[C@@H](CCCN)NC2=O)[C@@H](C)CC)CS1 [Bacitracin] | 0.269 ± 0.054
CN(C)CC/C=C1/c2ccccc2COc2ccc(CC(=O)O)cc21 [Olopatadine hydrochloride] | 0.328 ± 0.089
C[C@]12CCC(=O)C=C1C=C[C@@H]1[C@@H]2CC[C@@]2(C)[C@H]1CC[C@@]21CCC(=O)O1 [Canrenone] | 0.227 ± 0.042
CCC(C)n1ncn(-c2ccc(N3CCN(c4ccc(OCC5COC(Cn6cncn6)(c6ccc(Cl)cc6Cl)O5)cc4)CC3)cc2)c1=O (centres undefined) [Itraconazole] | 0.462 ± 0.049
CCCOc1ccc(C(=O)OCCN(CC)CC)cc1N [Proparacaine hydrochloride] | 0.426 ± 0.025
COc1ccc([C@@H]2Sc3ccccc3N(CCN(C)C)C(=O)[C@@H]2OC(C)=O)cc1 [Diltiazem hydrochloride] | 0.434 ± 0.098
CCc1cccc2c3c([nH]c12)C(CC)(CC(=O)O)OCC3 (centres undefined) [Etodolac] | 0.267 ± 0.017
N=C(N)NC(=O)c1nc(Cl)c(N)nc1N [Amiloride hydrochloride dihydrate] | 0.428 ± 0.033
